Rows were chosen to be rich in hits. Some 3.6% of all compounds tested hit in one or more screens of this group.
KKLEB tox: cytotoxicity in KKLEB CF airway cells, primary screen, cytotoxicity control for CF NF-kB inhibitor project, cell-based, uHTS, fluorescence assay plates | 0.36% of 360,000 active | KKLEB CF airway cells viability, ATPlite luminescence, overnight; active compounds read low; cells stimulated with P. aeruginosa culture filtrate | activity change (cytotoxicity), % at 5 µM | AID 602141, 2011;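 active means corrected activity change at or below -50% at 5 µM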
Peg3 prom inh-1: Peg3 promoter-driven luciferase inhibitors, primary screen, cell-based, HeLa, luciferase luminescence. HeLa PEG-Prom luciferase reporter, overnight. AID 588405, 2011. 1.7% of 360,000 active. inhibition, % at 20 µM;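 active means inhibition of at least 50% at 20 µM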
Mdm2-MdmX inh: inhibitors of human Mdm2-MdmX association, primary screen, cell-based, luminescence, split luciferase, SaOS-2, uHTS. SaOS-2 split-luciferase Mdm2/MdmX complementation. inhibition, % at 8 µM. 3% of 330,000 active. AID 485346, 2010;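 active means inhibition of at least 50% at 8 µM in the primary screen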
Target sequence (O15151 whole entry, looked up): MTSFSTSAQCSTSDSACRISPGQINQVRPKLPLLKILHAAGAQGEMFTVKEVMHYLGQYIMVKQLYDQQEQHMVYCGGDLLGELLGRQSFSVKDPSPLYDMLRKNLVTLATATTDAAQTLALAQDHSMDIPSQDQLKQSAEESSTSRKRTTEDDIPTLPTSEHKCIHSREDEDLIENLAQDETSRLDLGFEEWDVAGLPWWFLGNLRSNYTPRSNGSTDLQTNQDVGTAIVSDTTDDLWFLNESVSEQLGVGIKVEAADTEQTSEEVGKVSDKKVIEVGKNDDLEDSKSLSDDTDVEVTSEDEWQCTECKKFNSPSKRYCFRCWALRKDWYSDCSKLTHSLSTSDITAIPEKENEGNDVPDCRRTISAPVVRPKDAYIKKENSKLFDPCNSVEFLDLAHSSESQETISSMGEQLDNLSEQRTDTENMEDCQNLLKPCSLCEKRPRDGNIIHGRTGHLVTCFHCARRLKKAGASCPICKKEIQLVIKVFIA
Target sequence (Q00987 whole entry, looked up): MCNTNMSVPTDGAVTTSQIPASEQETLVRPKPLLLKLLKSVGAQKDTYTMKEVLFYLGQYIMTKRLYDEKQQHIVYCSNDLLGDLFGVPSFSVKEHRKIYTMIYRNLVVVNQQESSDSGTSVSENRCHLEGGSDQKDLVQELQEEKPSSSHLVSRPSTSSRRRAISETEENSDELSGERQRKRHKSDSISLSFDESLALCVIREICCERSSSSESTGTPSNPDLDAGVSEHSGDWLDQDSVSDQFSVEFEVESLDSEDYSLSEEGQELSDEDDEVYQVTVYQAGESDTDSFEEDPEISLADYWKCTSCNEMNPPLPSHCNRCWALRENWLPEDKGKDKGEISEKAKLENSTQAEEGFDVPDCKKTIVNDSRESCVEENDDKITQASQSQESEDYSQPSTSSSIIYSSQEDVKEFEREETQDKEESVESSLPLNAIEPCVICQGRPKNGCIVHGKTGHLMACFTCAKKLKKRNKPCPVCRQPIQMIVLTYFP
HSP90 refold inh: HSP90 inhibitors, primary screen, cell lysate, luminescence. Rabbit reticulocyte lysate, luciferase refolding luminescence, 3 h. AID 1789, 2009. 0.91% of 290,000 active. inhibition, % at 5.6 µM. Heat shock protein HSP 90 (rabbit reticulocyte lysate; luciferase refolding);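 active means inhibition above the screen-wide mean plus 3 SD, computed separately per campaign, cut at about 16% in these data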;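 further: inhibitors lower the luminescence because luciferase stays unfolded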
LGR2 antag: inhibitors of bursicon-induced LGR2 CRE-luciferase signal, primary screen, cell-based, HEK293, CRE-luciferase reporter, bursicon stimulation; AID 720647, 2013; bursicon-stimulated, 4 h; inhibition, % at 9.99 µM; 0.35% of 380,000 active; Drosophila bursicon receptor LGR2 (rickets);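 active means drop in luminescence signal, shown as inhibition above about 50% in the replicate tests, limit read from the data, passing the limit was not always enough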;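 further: agonist challenge used bursicon conditioned medium at about half maximal strength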
CF NFkB inh: inhibitors of PAF-induced NF-kB signaling, primary screen, cell-based, GFP fluorescence, uHTS | AID 588850, 2011 | inhibition, % at 5 µM | 0.86% of 360,000 active | KKLEB NF-kB-GFP reporter, GFP fluorescence overnight;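 active means at least 50% inhibition at 5 µM, scaled per plate between neutral and stimulator controls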;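 further: PAF is a Pseudomonas aeruginosa culture filtrate used as stimulus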
Mdm2 MdmX conf: Mdm2-MdmX complex disruptors, retested hits, confirmation, luminescence, single concentration; 55% of 10,000 active; shares compounds with Mdm2-MdmX inh; inhibition, % at 8 µM; Mdm2-MdmX binding, luminescent assay; in the data active means inhibition above about 40%
Full FLuc ctr: full-length luciferase signal inhibition, confirmation, counter-screen for Mdm2/MdmX interaction inhibitor project, cell-based, single concentration, SaOS-2; shares compounds with Mdm2-MdmX inh; SaOS-2 full-length luciferase counterscreen, luminescence; inhibition, % at 8 µM; 77% of 6,200 active;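 active means mean inhibition at 8 µM reaching about 37%, which flags the compound as non-specific, limit read from the data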;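 further: p53-null SaOS-2 cells with luciferase driven by a doxycycline-inducible promoter; compound on cells about two nights before reading with doxycycline added after day one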
Peg3 prom inh-2: Peg3 promoter reporter inhibitors, retest, confirmation, cell-based, HeLa, luciferase reporter, single concentration; HeLa PEG-Prom luciferase reporter, luminescence, overnight; shares compounds with Peg3 prom inh-1; 84% of 1,300 active; inhibition, % at 20 µM;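 active means at 20 µM dose, 40% or more inhibition averaged across four replicates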
Large screens that a line does not name were inactive (follow-up assays come after a bar, where shown).

C[C@H](C(=O)N(C)C[C@@H]1OCc2ccccc2-c2c(n(C)c3ccccc23)C(=O)N([C@@H](C)CO)C[C@@H]1C)c1ccccc1	none (no result: KKLEB tox, Peg3 prom inh-1, Mdm2-MdmX inh, HSP90 refold inh, CF NFkB inh)
O=[N+]([O-])c1ccc(-c2nc(C(Cl)Cl)c3ccccc3n2)cc1	Peg3 prom inh-1 64, Mdm2-MdmX inh 99 | Mdm2 MdmX conf 100 | Full FLuc ctr 51 | Peg3 prom inh-2 inactive
CC(=O)Nc1ccc(C(=O)Nc2nc(-c3ccccn3)cs2)cc1	none (no result: LGR2 antag)
C[C@H]1CN([C@@H](C)CO)C(=O)c2cccc(NS(=O)(=O)c3ccccc3)c2O[C@@H]1CN(C)S(=O)(=O)c1cccs1	none (no result: KKLEB tox, Peg3 prom inh-1, Mdm2-MdmX inh, HSP90 refold inh, CF NFkB inh)
CCOc1ccc(Nc2c3ccccc3nc3ccccc23)cc1	Peg3 prom inh-1 85, Mdm2-MdmX inh 71 | Mdm2 MdmX conf 45 | Full FLuc ctr 59 | Peg3 prom inh-2 85
C/C(=N/NC(=O)c1nnn(-c2nonc2N)c1COc1ccccc1)c1ccccc1Cl	none
O=C(Sc1cccc2cccnc12)c1ccccc1Br	Peg3 prom inh-1 59, Mdm2-MdmX inh 97 | Mdm2 MdmX conf 90 | Full FLuc ctr inactive | Peg3 prom inh-2 47
c1ccc(C2CC(c3ccccc3)n3c(nc4ccccc43)N2)cc1 (stereo unspecified)	Peg3 prom inh-1 76, Mdm2-MdmX inh 63 | Mdm2 MdmX conf 40 | Full FLuc ctr 48 | Peg3 prom inh-2 inactive
COc1ccccc1C1c2ccc3ccccc3c2Oc2ncn(CCCO)c(=N)c21 (stereo unspecified)	Peg3 prom inh-1 102, Mdm2-MdmX inh 74 (no result: LGR2 antag) | Mdm2 MdmX conf 43 | Full FLuc ctr 61 | Peg3 prom inh-2 97
O=C(Nc1cccc(-c2ccc(N3CCCCC3)nn2)c1)C(F)(F)F	Peg3 prom inh-1 77, Mdm2-MdmX inh 60, LGR2 antag 82 | Mdm2 MdmX conf 45 | Full FLuc ctr 74 | Peg3 prom inh-2 75
Cc1ccc(NC(=O)c2ccccc2OCC(=O)Nc2ccccc2F)cc1S(=O)(=O)N(C)C	none (no result: HSP90 refold inh)
O=C(Nc1cc(S(=O)(=O)N2CCOCC2)ccc1Cl)c1cc([N+](=O)[O-])ccc1Cl	Peg3 prom inh-1 109, Mdm2-MdmX inh 97 (no result: HSP90 refold inh, LGR2 antag) | Mdm2 MdmX conf 44 | Full FLuc ctr inactive | Peg3 prom inh-2 84
COc1cc(NC(=O)c2c(F)c(F)c(F)c(F)c2F)c(OC)cc1Cl	Peg3 prom inh-1 70, Mdm2-MdmX inh 78 (no result: LGR2 antag) | Mdm2 MdmX conf 47 | Full FLuc ctr 53 | Peg3 prom inh-2 53
Cc1ccc2[nH]c(=O)c(C3C(C#N)=C(N)Oc4c3ccc3cccnc43)cc2c1 (stereo unspecified)	Peg3 prom inh-1 50, Mdm2-MdmX inh 57 (no result: LGR2 antag) | Mdm2 MdmX conf 42 | Full FLuc ctr 44 | Peg3 prom inh-2 48
COC(=O)c1cn(NC(=O)c2cc([N+](=O)[O-])ccc2F)c(=O)c2ccccc12	Peg3 prom inh-1 58, Mdm2-MdmX inh 83 | Mdm2 MdmX conf 76 | Full FLuc ctr 54 | Peg3 prom inh-2 66
Cc1cc(-n2c(SCC(=O)Nc3ccc(F)c(F)c3)nc3n[nH]c(C)c3c2=N)ccc1Cl	Peg3 prom inh-1 84, Mdm2-MdmX inh 94 | Mdm2 MdmX conf 71 | Full FLuc ctr 42 | Peg3 prom inh-2 59
Cc1ncc(CO)c(/C=N/Nc2ccc(C(F)(F)F)cn2)c1O	Peg3 prom inh-1 62, Mdm2-MdmX inh 75 | Mdm2 MdmX conf 72 | Full FLuc ctr inactive | Peg3 prom inh-2 67
CCOC(=O)c1c(NC(C)=O)sc2c(OCC(O)CN(CC)CC)c(Br)ccc12 (stereo unspecified)	Peg3 prom inh-1 86, Mdm2-MdmX inh 85 | Mdm2 MdmX conf inactive | Peg3 prom inh-2 98
CCNC(=O)C[C@H]1CC[C@@H]2[C@H](COC[C@@H](O)CN2C(=O)Nc2cccc(OC)c2)O1	none (no result: KKLEB tox, Peg3 prom inh-1, Mdm2-MdmX inh, HSP90 refold inh, CF NFkB inh)
CCC(=O)NC[C@@H]1[C@H](c2ccccc2)[C@H](CO)N1C(=O)C1CC1	none (no result: KKLEB tox, Peg3 prom inh-1, Mdm2-MdmX inh, HSP90 refold inh, CF NFkB inh)
COc1ccc(/C=C2\SC(=S)N(CCCC(=O)NNC(=O)c3ccccc3O)C2=O)cc1	Peg3 prom inh-1 71, Mdm2-MdmX inh 57 | Mdm2 MdmX conf 58 | Full FLuc ctr 46 | Peg3 prom inh-2 72
Cc1cc(-n2c(SCC(=O)Nc3ccc(Br)cc3)nc3n[nH]c(C)c3c2=N)ccc1Cl	Peg3 prom inh-1 85, Mdm2-MdmX inh 86 | Mdm2 MdmX conf 43 | Full FLuc ctr 64 | Peg3 prom inh-2 inactive
CC(C)NC(=O)N(C)C[C@H]1Oc2cc(C#CCN(C)C)ccc2S(=O)(=O)N([C@@H](C)CO)C[C@H]1C	none (no result: KKLEB tox, Peg3 prom inh-1, Mdm2-MdmX inh, HSP90 refold inh, CF NFkB inh)
Oc1c(I)cc(Cl)c2cccnc12	Peg3 prom inh-1 55, Mdm2-MdmX inh 92 (no result: LGR2 antag) | Mdm2 MdmX conf 58 | Full FLuc ctr 51 | Peg3 prom inh-2 68
CNC(=S)NNC(=O)c1sccc1OCc1ccc(Cl)cc1Cl	none (no result: LGR2 antag)
O=C(CCCN1C(=O)/C(=C/c2ccccc2Cl)SC1=S)NNC(=O)c1ccccc1Cl	Peg3 prom inh-1 60, Mdm2-MdmX inh 56 | Mdm2 MdmX conf inactive | Peg3 prom inh-2 68
COc1ccccc1N(C(=O)CCl)c1cn(C(C)=O)c2ccccc12	KKLEB tox -102, Peg3 prom inh-1 67, Mdm2-MdmX inh 96, CF NFkB inh 89 | Mdm2 MdmX conf 100 | Full FLuc ctr 52 | Peg3 prom inh-2 72
CC(C)CC#Cc1ccc([C@H]2[C@@H](CO)N3C(=O)CN(C(=O)c4cnccn4)C[C@H]23)cc1	none (no result: KKLEB tox, Peg3 prom inh-1, Mdm2-MdmX inh, HSP90 refold inh, CF NFkB inh)
CCC(=O)N1[C@H](CN(C)C(C)=O)[C@H](c2ccc(C3=CCCC3)cc2)[C@@H]1CO	none (no result: KKLEB tox, Peg3 prom inh-1, Mdm2-MdmX inh, HSP90 refold inh, CF NFkB inh)
COc1ccc(NC(=O)N(C)C[C@H]2OCc3cn(nn3)CCCC(=O)N([C@H](C)CO)C[C@H]2C)cc1	none (no result: KKLEB tox, Peg3 prom inh-1, Mdm2-MdmX inh, HSP90 refold inh, CF NFkB inh)
O=C(O)c1ccc(-c2nnn(Cc3ccccc3F)n2)cc1	none
